# Target: AgAbp1
# Experiment: SPOT peptide array binding signal intensity (averaged, normalized) (arbitrary units (background-subtracted, floor 0; scale differs between SH3 domains)); higher = stronger binding of the SH3 domain to the peptide
# Procedure, shortened: (§1)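 The binding signal is the normalized, background-subtracted spot intensity averaged over replicates; its arbitrary units differ between domains. It was obtained by incubating 10 μg/ml GST-fused SH3 domains from four yeast species overnight at 4°C in TBS-based blocking buffer on cellulose membranes with synthetic 15-mer peptides, cysteines replaced by serines, then detecting with anti-GST antibody, HRP anti-mouse secondary and luminol.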
row,Binder,SPOT peptide array binding signal intensity
1,MAMRPIPPLPTESEY,9

# Target: AgBbc1
# Experiment: as above
# Procedure, shortened: as §1
row,Binder,SPOT peptide array binding signal intensity
1,MAMRPIPPLPTESEY,8

# Target: AgBem1-D1
# Experiment: as above
# Procedure, shortened: as §1
row,Binder,SPOT peptide array binding signal intensity
1,MAMRPIPPLPTESEY,155

# Target: AgBzz1-D1
# Experiment: as above
# Procedure, shortened: as §1
row,Binder,SPOT peptide array binding signal intensity
1,MAMRPIPPLPTESEY,7

# Target: AgBzz1-D2
# Experiment: as above
# Procedure, shortened: as §1
row,Binder,SPOT peptide array binding signal intensity
1,MAMRPIPPLPTESEY,≤ 0

# Target: AgCyk3
# Experiment: as above
# Procedure, shortened: as §1
row,Binder,SPOT peptide array binding signal intensity
1,MAMRPIPPLPTESEY,13

# Target: AgFus1
# Experiment: as above
# Procedure, shortened: as §1
row,Binder,SPOT peptide array binding signal intensity
1,MAMRPIPPLPTESEY,55.5

# Target: AgHof1
# Experiment: as above
# Procedure, shortened: as §1
row,Binder,SPOT peptide array binding signal intensity
1,MAMRPIPPLPTESEY,87.8

# Target: AgHse1
# Experiment: as above
# Procedure, shortened: as §1
row,Binder,SPOT peptide array binding signal intensity
1,MAMRPIPPLPTESEY,38

# Target: AgLsb1
# Experiment: as above
# Procedure, shortened: as §1
row,Binder,SPOT peptide array binding signal intensity
1,MAMRPIPPLPTESEY,230

# Target: AgLsb4
# Experiment: as above
# Procedure, shortened: as §1
row,Binder,SPOT peptide array binding signal intensity
1,MAMRPIPPLPTESEY,1930

# Target: AgMyo5
# Experiment: as above
# Procedure, shortened: as §1
row,Binder,SPOT peptide array binding signal intensity
1,MAMRPIPPLPTESEY,≤ 0

# Target: AgNbp2
# Experiment: as above
# Procedure, shortened: as §1
row,Binder,SPOT peptide array binding signal intensity
1,MAMRPIPPLPTESEY,81

# Target: AgRvs167
# Experiment: as above
# Procedure, shortened: as §1
row,Binder,SPOT peptide array binding signal intensity
1,MAMRPIPPLPTESEY,308

# Target: AgSho1
# Experiment: as above
# Procedure, shortened: as §1
row,Binder,SPOT peptide array binding signal intensity
1,MAMRPIPPLPTESEY,353

# Target: AgSla1-D1-D2
# Experiment: as above
# Procedure, shortened: as §1
row,Binder,SPOT peptide array binding signal intensity
1,MAMRPIPPLPTESEY,2

# Target: AgSla1-D3
# Experiment: as above
# Procedure, shortened: as §1
row,Binder,SPOT peptide array binding signal intensity
1,MAMRPIPPLPTESEY,≤ 0

# Target: CaAbp1-D1
# Experiment: as above
# Procedure, shortened: as §1
row,Binder,SPOT peptide array binding signal intensity
1,MAMRPIPPLPTESEY,35

# Target: CaAbp1-D2
# Experiment: as above
# Procedure, shortened: as §1
row,Binder,SPOT peptide array binding signal intensity
1,MAMRPIPPLPTESEY,79

# Target: CaBbc1
# Experiment: as above
# Procedure, shortened: as §1
row,Binder,SPOT peptide array binding signal intensity
1,MAMRPIPPLPTESEY,32

# Target: CaBem1-D1
# Experiment: as above
# Procedure, shortened: as §1
row,Binder,SPOT peptide array binding signal intensity
1,MAMRPIPPLPTESEY,71

# Target: CaBzz1-D1
# Experiment: as above
# Procedure, shortened: as §1
row,Binder,SPOT peptide array binding signal intensity
1,MAMRPIPPLPTESEY,54

# Target: CaBzz1-D2
# Experiment: as above
# Procedure, shortened: as §1
row,Binder,SPOT peptide array binding signal intensity
1,MAMRPIPPLPTESEY,39

# Target: CaCyk3
# Experiment: as above
# Procedure, shortened: as §1
row,Binder,SPOT peptide array binding signal intensity
1,MAMRPIPPLPTESEY,12

# Target: CaFus1
# Experiment: as above
# Procedure, shortened: as §1
row,Binder,SPOT peptide array binding signal intensity
1,MAMRPIPPLPTESEY,226

# Target: CaHof1
# Experiment: as above
# Procedure, shortened: as §1
row,Binder,SPOT peptide array binding signal intensity
1,MAMRPIPPLPTESEY,10

# Target: CaHse1
# Experiment: as above
# Procedure, shortened: as §1
row,Binder,SPOT peptide array binding signal intensity
1,MAMRPIPPLPTESEY,186

# Target: CaLsb1
# Experiment: as above
# Procedure, shortened: as §1
row,Binder,SPOT peptide array binding signal intensity
1,MAMRPIPPLPTESEY,11

# Target: CaLsb4
# Experiment: as above
# Procedure, shortened: as §1
row,Binder,SPOT peptide array binding signal intensity
1,MAMRPIPPLPTESEY,1410

# Target: CaMyo5
# Experiment: as above
# Procedure, shortened: as §1
row,Binder,SPOT peptide array binding signal intensity
1,MAMRPIPPLPTESEY,35.2

# Target: CaNbp2
# Experiment: as above
# Procedure, shortened: as §1
row,Binder,SPOT peptide array binding signal intensity
1,MAMRPIPPLPTESEY,628

# Target: CaRvs167
# Experiment: as above
# Procedure, shortened: as §1
row,Binder,SPOT peptide array binding signal intensity
1,MAMRPIPPLPTESEY,528

# Target: CaRvs167-3
# Experiment: as above
# Procedure, shortened: as §1
row,Binder,SPOT peptide array binding signal intensity
1,MAMRPIPPLPTESEY,≤ 0

# Target: CaSho1
# Experiment: as above
# Procedure, shortened: as §1
row,Binder,SPOT peptide array binding signal intensity
1,MAMRPIPPLPTESEY,596

# Target: CaSla1-D1-D2
# Experiment: as above
# Procedure, shortened: as §1
row,Binder,SPOT peptide array binding signal intensity
1,MAMRPIPPLPTESEY,128

# Target: CaSla1-D3
# Experiment: as above
# Procedure, shortened: as §1
row,Binder,SPOT peptide array binding signal intensity
1,MAMRPIPPLPTESEY,110

# Target: ScAbp1
# Experiment: as above
# Procedure, shortened: as §1
row,Binder,SPOT peptide array binding signal intensity
1,MAMRPIPPLPTESEY,4.5

# Target: ScBbc1
# Experiment: as above
# Procedure, shortened: as §1
row,Binder,SPOT peptide array binding signal intensity
1,MAMRPIPPLPTESEY,2

# Target: ScBem1-D1
# Experiment: as above
# Procedure, shortened: as §1
row,Binder,SPOT peptide array binding signal intensity
1,MAMRPIPPLPTESEY,≤ 0

# Target: ScBzz1-D1
# Experiment: as above
# Procedure, shortened: as §1
row,Binder,SPOT peptide array binding signal intensity
1,MAMRPIPPLPTESEY,≤ 0

# Target: ScBzz1-D2
# Experiment: as above
# Procedure, shortened: as §1
row,Binder,SPOT peptide array binding signal intensity
1,MAMRPIPPLPTESEY,≤ 0

# Target: ScCyk3
# Experiment: as above
# Procedure, shortened: as §1
row,Binder,SPOT peptide array binding signal intensity
1,MAMRPIPPLPTESEY,≤ 0

# Target: ScFus1
# Experiment: as above
# Procedure, shortened: as §1
row,Binder,SPOT peptide array binding signal intensity
1,MAMRPIPPLPTESEY,106

# Target: ScHof1
# Experiment: as above
# Procedure, shortened: as §1
row,Binder,SPOT peptide array binding signal intensity
1,MAMRPIPPLPTESEY,304

# Target: ScHse1
# Experiment: as above
# Procedure, shortened: as §1
row,Binder,SPOT peptide array binding signal intensity
1,MAMRPIPPLPTESEY,≤ 0

# Target: ScLsb1
# Experiment: as above
# Procedure, shortened: as §1
row,Binder,SPOT peptide array binding signal intensity
1,MAMRPIPPLPTESEY,106

# Target: ScLsb2
# Experiment: as above
# Procedure, shortened: as §1
row,Binder,SPOT peptide array binding signal intensity
1,MAMRPIPPLPTESEY,19.5

# Target: ScLsb3
# Experiment: as above
# Procedure, shortened: as §1
row,Binder,SPOT peptide array binding signal intensity
1,MAMRPIPPLPTESEY,4040

# Target: ScLsb4
# Experiment: as above
# Procedure, shortened: as §1
row,Binder,SPOT peptide array binding signal intensity
1,MAMRPIPPLPTESEY,1070

# Target: ScMyo3
# Experiment: as above
# Procedure, shortened: as §1
row,Binder,SPOT peptide array binding signal intensity
1,MAMRPIPPLPTESEY,21.5

# Target: ScMyo5
# Experiment: as above
# Procedure, shortened: as §1
row,Binder,SPOT peptide array binding signal intensity
1,MAMRPIPPLPTESEY,3

# Target: ScNbp2
# Experiment: as above
# Procedure, shortened: as §1
row,Binder,SPOT peptide array binding signal intensity
1,MAMRPIPPLPTESEY,172

# Target: ScPex13
# Experiment: as above
# Procedure, shortened: as §1
row,Binder,SPOT peptide array binding signal intensity
1,MAMRPIPPLPTESEY,1090

# Target: ScRvs167
# Experiment: as above
# Procedure, shortened: as §1
row,Binder,SPOT peptide array binding signal intensity
1,MAMRPIPPLPTESEY,821

# Target: ScSho1
# Experiment: as above
# Procedure, shortened: as §1
row,Binder,SPOT peptide array binding signal intensity
1,MAMRPIPPLPTESEY,543

# Target: ScSla1-D1-D2
# Experiment: as above
# Procedure, shortened: as §1
row,Binder,SPOT peptide array binding signal intensity
1,MAMRPIPPLPTESEY,167

# Target: ScSla1-D3
# Experiment: as above
# Procedure, shortened: as §1
row,Binder,SPOT peptide array binding signal intensity
1,MAMRPIPPLPTESEY,82.2

# Target: SpAbp1-D1
# Experiment: as above
# Procedure, shortened: as §1
row,Binder,SPOT peptide array binding signal intensity
1,MAMRPIPPLPTESEY,13

# Target: SpBbc1
# Experiment: as above
# Procedure, shortened: as §1
row,Binder,SPOT peptide array binding signal intensity
1,MAMRPIPPLPTESEY,4.75

# Target: SpBzz1-D1
# Experiment: as above
# Procedure, shortened: as §1
row,Binder,SPOT peptide array binding signal intensity
1,MAMRPIPPLPTESEY,79.5

# Target: SpBzz1-D2
# Experiment: as above
# Procedure, shortened: as §1
row,Binder,SPOT peptide array binding signal intensity
1,MAMRPIPPLPTESEY,17

# Target: SpCyk3
# Experiment: as above
# Procedure, shortened: as §1
row,Binder,SPOT peptide array binding signal intensity
1,MAMRPIPPLPTESEY,14

# Target: SpHof1
# Experiment: as above
# Procedure, shortened: as §1
row,Binder,SPOT peptide array binding signal intensity
1,MAMRPIPPLPTESEY,140

# Target: SpHof1-2
# Experiment: as above
# Procedure, shortened: as §1
row,Binder,SPOT peptide array binding signal intensity
1,MAMRPIPPLPTESEY,110

# Target: SpHof1-3
# Experiment: as above
# Procedure, shortened: as §1
row,Binder,SPOT peptide array binding signal intensity
1,MAMRPIPPLPTESEY,26.8

# Target: SpHse1
# Experiment: as above
# Procedure, shortened: as §1
row,Binder,SPOT peptide array binding signal intensity
1,MAMRPIPPLPTESEY,66

# Target: SpLsb1
# Experiment: as above
# Procedure, shortened: as §1
row,Binder,SPOT peptide array binding signal intensity
1,MAMRPIPPLPTESEY,67.8

# Target: SpLsb4
# Experiment: as above
# Procedure, shortened: as §1
row,Binder,SPOT peptide array binding signal intensity
1,MAMRPIPPLPTESEY,2610

# Target: SpMyo1
# Experiment: as above
# Procedure, shortened: as §1
row,Binder,SPOT peptide array binding signal intensity
1,MAMRPIPPLPTESEY,309

# Target: SpNbp2
# Experiment: as above
# Procedure, shortened: as §1
row,Binder,SPOT peptide array binding signal intensity
1,MAMRPIPPLPTESEY,42.5

# Target: SpPex13
# Experiment: as above
# Procedure, shortened: as §1
row,Binder,SPOT peptide array binding signal intensity
1,MAMRPIPPLPTESEY,72

# Target: SpRvs167
# Experiment: as above
# Procedure, shortened: as §1
row,Binder,SPOT peptide array binding signal intensity
1,MAMRPIPPLPTESEY,1130

# Target: SpSla1-D1-D2
# Experiment: as above
# Procedure, shortened: as §1
row,Binder,SPOT peptide array binding signal intensity
1,MAMRPIPPLPTESEY,2

# Target: SpSla1-D3
# Experiment: as above
# Procedure, shortened: as §1
row,Binder,SPOT peptide array binding signal intensity
1,MAMRPIPPLPTESEY,28

# Reference: the supplement of paper PMC4466140
